# An excerpt weighted towards active compounds, which were near 1.5% of everything screened.
# Akt phos inh = blocks phosphorylation of Akt; 360,000 tested, 0.32% active; AID 651550; Neuro2A IGF-stimulated pAkt S473 HTRF, 20 min; hits give low values; activity change, % for hits at 50 µM; in the data active means activity change below about -80%; inconclusive means mostly about -51% to -80%; further: on the % scale 0 is the no-effect control and ±100 the full control effect
#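 Single-point screen (50 µM final compound) in Neuro2A cells stimulated 20 min with 6 nM IGF at 37 deg C. After lysis, Ser473-phosphorylated Akt read by HTRF (ex 330 nm, em 615/665 nm) as the 665/615 ratio.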
# PINK1 modulator = changes PINK1 expression; Potency, µM (highest dose often 76.6 µM), for inactives: at the top dose activation (PINK1 increase), most hits filed as activators; PINK1 immunofluorescence, high-content cytometry, 24 h; 410,000 tested, 0.2% active; active means well fitted activation curve with a large enough effect; inconclusive means small, poorly fitted or top-dose-only effect; cell line not stated here; further: potency means the concentration at half of the fitted maximal effect; % of control where 0% means no effect; nearly all actives have a fitted effect of over 65% in size
#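 Readout is PINK1 immunofluorescence, quantified alongside mitochondrial, cell and nuclear markers by laser-scanning microplate cytometry. Cells from a stable line were exposed to compound titrations (5 concentrations) for 24 hours, with CCCP controls.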
# BRCA1 expr act = BRCA1 expression activation | MCF7-BRCA1-FFLuc reporter, luminescence, 48 h; response scale: scaled: vehicle 0%, 10 µM genistein 100% | Potency, µM (titrated, usually from 46.1 µM), inactives show at the highest dose activation, hits mostly activators | 380,000 tested, 1.1% active | AID 624202; further: potency means the concentration at half of the fitted maximal effect; nearly all actives have a fitted effect of over 80% in size
#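 MCF7-BRCA1-FFLuc cells, 2000/well in phenol-red-free MEM, attached 2 h then treated 48 h at 37 C. Luciferase luminescence read 15 min after reagent; normalized to genistein maximum activation (10microM) and DMSO, concentration-response fitted.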
# TCR activator = T cell receptor activation. primary human leukocytes, anti-CD3, IL-2 HTRF, 48 h. Potency, µM (titrated, usually from 9.22 µM), without a hit: at the highest dose activation of IL-2 secretion, hits mostly activators. 330,000 tested, under 10 active; further: % of control where 0% means no effect
#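 Using a-CD3 beads without co-stimulation, primary human leukocytes were exposed to compounds for 48 hr. An HTRF IL-2 kit measured the cytokine, with europium-to-d2 energy transfer producing emission at 665nm upon 320nm excitation.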
# Active calls of the source: *; i = inactive; u = inconclusive; x = no result shown; [ ] = dose if it differs, or a comment. Unless noted, the call rests on the fitted dose curve; in most records, active means well fitted curve in the direction sought with a large enough effect; inconclusive means small, poorly fitted or top-dose-only effect, or another doubt; inactive means no such curve, though single readings can be large; an effect the other way counts as inactive or inconclusive.
SMILES,Akt phos inh,PINK1 modulator,BRCA1 expr act,TCR activator
O=C(Nc1ccc2c(c1)OCO2)Nc1ccccn1,i,1%,2.5µM*,-16%
COc1cccc(CNC(=O)CSCc2cnn(-c3ccccc3)c2-n2cccc2)c1OC,-119%*,-4%,-28%,0%
CC(=O)c1ccc(F)c(-c2cc(C)cc3c2OC(CNC(=O)Cn2nc(C)nc2C)C3)c1 (centres undefined),x,0%,x,x
COCC(=O)Nc1cc(C(=O)N2CCCCC2c2nccn2C)cc2nc(-c3ccccc3)n(C)c12 (centres undefined),x,-1%,x,x
c1ccc(SCc2nc3ccccc3s2)nc1,i,2%,3.2µM*,-2%
Cc1ccccc1Sc1c(C#N)c(-c2ccccc2)nn1C,i,7.1µM*,-44%,x
COC(=O)CNC(=O)c1cnn(-c2ncc3c(n2)-c2ccccc2CCC3)c1C1CC1,x,0%,x,x
COc1ccc(NC(=O)c2ccc3c(c2)N(C)CCS3)cc1,i,1%,10µM*,-28%
Cc1ccccc1NC(=O)c1cc(C(=O)c2cc(Cl)ccc2O)cn(-c2ccccc2C)c1=O,i,16µM*,-64%,-5%[46.1 µM]
O=C(NCCc1csc(-c2ccccc2)n1)c1ccco1,i,2%,55%,2%
CC(C)c1ccc(Nc2n[nH]c(=S)s2)cc1,i,0%,2.5µM*,x
CCOc1ccc(N2CC(C(=O)NCCc3ccc(OC)c(OC)c3)CC2=O)cc1 (centres undefined),-107%*,-3%,-1%,10%
Cc1ccc2c(COC(=O)c3n[nH]c4ccccc34)cc(=O)oc2c1,i,3%,3.2µM*,7%
O=C(NCc1cccs1)N[C@@H](Cc1ccccc1)C(=O)O,i,1%[38.3 µM],-4%,-5%
O=C(O)Cn1cc(C(=O)C2CC2)c2ccccc21,i,u,5%,x
COc1ccc(-c2cc(C)cc3c2OC(CNC(=O)c2cc(C(C)C)on2)C3)nn1 (centres undefined),x,0%,x,x
O=C(Cn1ncn2nc(-c3cccs3)cc2c1=O)NCc1ccccc1Cl,x,1%,x,x
N#C/C(=C/c1ccc(Sc2nc3ccccc3[nH]2)o1)c1cccc(Br)c1,i,18µM*,-88%,5%
CC(=O)c1ccc(NC(=S)NCCc2ccccn2)cc1,i,1%,10µM*,9%[46.1 µM]
Cc1cc(C#N)c2ccccc2n1,-109%*,1%,16%,-2%
CCc1ccc(OC(=O)Nc2ccccc2)cc1,i,5%,2.8µM*,11%
Cc1ccc(CNC(=O)Nc2ccccc2)cc1,i,0%,3.5µM*,4%
COc1cccc(CN2C(=O)NC(C)(C3CCN(Cc4ccc(C)o4)CC3)C2=O)c1OC (centres undefined),x,0%,x,x
c1ccc(-c2cn(CC3CCCCC3)nn2)cc1,i,3%,5.6µM*,2%
CCCN(C)CCCOc1cc2nc(N3CCCN(C)CC3)nc(NC3CCN(C)CC3)c2cc1OC,x,-1%,-50%,x
SMILES,Akt phos inh,PINK1 modulator,BRCA1 expr act,TCR activator
Cc1noc(NS(=O)(=O)c2ccc(NC(=O)C(Cl)(Cl)Cl)cc2)c1C,i,1%,-1%,3%
COc1cccc(-c2csc(NC(C)=O)n2)c1,i,7%,13µM*,-2%
Cc1oc2ccc(O)cc2c1C(=O)c1ccc(F)cc1,i,2%,11µM*,-2%
Nc1nc(SCc2ccccc2)c2ncn(C3CCCO3)c2n1 (centres undefined),i,-1%,8.9µM*,2%
CC1CCC/C(=N\Nc2ccc(Cl)c(C(=O)O)c2)C1 (centres undefined),i,0%,5µM*,1%[46.1 µM]
CCOc1ccc(-c2nc(CSc3nnc(N)s3)cs2)cc1,i,5%,4µM*,-1%
C=C(CC[C@]12OC(C(=O)O)C(O)(C(=O)O)C(C(=O)O)(O1)C(OC(=O)/C=C/[C@@H](C)C[C@@H](C)CC)C2O)[C@@H](OC(C)=O)[C@H](C)Cc1ccccc1 (some centres undefined),x,0%,20%,x
CCN(CCO)C(=O)c1cnn(-c2ncc3c(n2)-c2ccccc2CCC3)c1C1CC1,x,0%,x,x
Cc1cccn2cc(-c3cccc(NC(=O)C(C)C)c3)nc12,x,-1%,x,x
Cc1cc(N)c2ccccc2n1,i,-1%,12%,-6%
COC(=O)c1ccc(C(=O)NCC2Cc3cc(F)cc(-c4cncnc4)c3O2)cc1 (centres undefined),x,1%,x,x
COc1ccc(/C=C/C(=O)NCC2Cc3cccc(-c4nc(C)cnc4C)c3O2)cc1OC (centres undefined),x,1%,x,x
CC(=O)c1ccc(NC(=O)c2ccn[nH]2)cc1,i,-2%,u,-3%
CC1CCC(NC(=O)c2cc3c(s2)CCCC3)CC1 (centres undefined),i,3%,4µM*,-5%
COc1ccc(C(=O)Nc2ccc(C(F)(F)F)n(C)c2=O)cc1,i,2%,11µM*,12%[46.1 µM]
CC1(C)CC(C(=O)N2CCOc3ccc(CN4CCC(Oc5cccnc5)CC4)cc3C2)CCO1 (centres undefined),x,-1%,x,x
C=CCNC(=O)c1ccc(-c2nc(-c3ccc(Cl)cc3Cl)cs2)cc1,i,13%,11µM*,-6%
CCn1nnc(NC(=O)c2cccnc2)n1,i,-2%,-4%,1%
COc1ccc(/C=N/Nc2ccccn2)c(OC)c1OC,i,0%,11µM*,1%
COc1ccc(CNc2cc(-c3ccccc3C)ncn2)c(OC)c1,x,0%,x,x
COc1cc(C)ccc1OCc1cc(C(=O)N(Cc2c(C)nn(C)c2C)C2CC2)no1,i,1%,13µM*,-3%
Cc1cc(-c2nc3ccccc3s2)ccc1N,i,4%,-51%,-9%
CCOc1ccc(CN2CCOc3ccc(C(O)c4cccnc4)cc3C2)cc1 (centres undefined),x,0%,x,x
CCCCCOc1ccc(NS(C)(=O)=O)cc1,i,-1%,11µM*,-1%
N/C(=N\OC(=O)c1ccccc1Cl)c1cccnc1,i,-2%,18%,0%[46.1 µM]
SMILES,Akt phos inh,PINK1 modulator,BRCA1 expr act,TCR activator
CCc1nn(CC(=O)Nc2c(C)cc(C)cc2C)c(=O)c2cc3sccc3n12,x,0%,x,x
O=C(NCc1ccc(Cl)cc1Cl)Nc1ccccc1,i,6%,u,-2%
Oc1ccc(/C=N/N2CCCCC2)cc1O,i,0%,85%,2%
O=C(Nc1nc(-c2ccc(Cl)cc2)cs1)C1=COCCO1,i,4%,94%,-15%
Cc1c(C(=O)NCC2CC2)sc2ncnc(NCCN3CCCCC3)c12,x,1%,x,x
Clc1ccccc1Sc1cnc2ccccc2n1,-91%*,0%,26%,-6%
CN(CCC#N)c1ccc(/C=C/c2ccnc3ccccc23)cc1,x,u,-7%,x
CCOc1ccc(NC(=O)CN2CCN(CC(=O)Nc3ccc(F)cc3)CC2)cc1,-117%*,-2%,-32%,5%
COc1cccc(-c2nc3cc(SC)ccc3cc2CN(C(=O)c2csc(C)n2)C2CC2)c1,x,1%,x,x

# Assay outcomes deposited in PubChem BioAssay by National Center for Advancing Translational Sciences (NCATS).
